Hits are enriched below; roughly 4.8% of the tested compounds scored in any of these assays.
DAX1 inh-1: DAX1 (NR0B1) inhibitors on StAR promoter, primary screen, cell-based, luminescence, SF-1 (NR5A1), full-length DAX-1; HEK293T StAR-luciferase reporter, SF-1/DAX-1 repression relief; inhibition, % at 6.8 µM; 370,000 compounds, 1.1% hits;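 active means inhibition above the mean over all tested compounds plus 3 SD, cut at about 3.6% in these data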;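 further: 0% = DAX-1 cells with DMSO and 100% = cells lacking DAX-1 with DMSO; higher inhibition means more luminescence from relief of DAX-1 repression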
hcDAF12 agonist: H. contortus DAF-12 nuclear receptor activators, primary screen, cell-based, luminescence, HEK293, lit1-tk-luc reporter | 370,000 compounds, 1.4% hits | activation, % at 6.8 µM | AID 652067, 2013 | HEK293 hcDAF-12 lit1-tk-luc reporter; 0% DMSO, 100% Δ7-dafachronic acid;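 active means activation above the mean of all tested compounds plus 3 SD, cut at about 5.5% in these data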;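 further: 100% = response to 3 µM Δ7-dafachronic acid high control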
hgDAF-12 ag: H. glycines DAF-12 receptor agonists, primary screen, cell-based, luminescence, HEK293, GAL4 fusion, UAS-luciferase | Nuclear hormone receptor DAF-12 (Heterodera glycines), GAL4 fusion | HEK293 GAL4-hgDAF12 UAS-luciferase reporter, agonist luminescence; normalized to butyrate control | activation, % at 6.8 µM | 370,000 compounds, 1.8% hits | AID 687014, 2013;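 active means activation above a cutoff set at the mean of all screened compounds plus 3 SD, cut at about 10% in these data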;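 further: 0% = DMSO wells and 100% = sodium butyrate wells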
DAX1 inh-2: DAX1 (NR0B1) inhibitors, primary screen, cell-based, HEK293, Gal4-DAX1, luciferase luminescence; 340,000 compounds, 0.99% hits; inhibition, % at 6.75 µM; AID 504766, 2011; Nuclear receptor subfamily 0 group B member 1 (Homo sapiens), P51843; HEK293 Gal4-DAX1 luciferase reporter;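 active means inhibition above the mean over all tested compounds plus 3 SD, cut at about 4.2% in these data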;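 further: 0% = DAX1-transfected cells with DMSO and 100% = empty-vector control cells with DMSO; inhibition shows as a rise in luminescence from relieved DAX1 repression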
ssDAF12 agonist: S. stercoralis DAF-12 nuclear receptor activators, primary screen, cell-based, luminescence, HEK293, GRIP1 co-expression, lit1-tk-luc; activation, % at 6.8 µM; AID 652126, 2013; 370,000 compounds, 1% hits; HEK293 ssDAF-12/GRIP1 lit1-tk-luc reporter; % of 3 µM dafachronic acid response; Nuclear hormone receptor DAF-12 (Strongyloides stercoralis);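 active means activation above the mean over all tested compounds plus 3 SD, cut at about 0.9% in these data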;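 further: 0% = DMSO-only wells and 100% = 3 µM delta7-dafachronic acid wells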
SMARCA2 act: SMARCA2 (BRM) function activators, primary screen, cell-based, luminescence, high throughput. MG213 cells, MMTV-luciferase reporter, dexamethasone, overnight. activation, % at 9.1 µM. 370,000 compounds, 1% hits. AID 652017, 2013; in the data active means activation above about 7.8%;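 further: 0% = vehicle wells and 100% = reference activator wells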
DAX1 conf: DAX1 (NR0B1) inhibitors relieving SF-1 repression, confirmation, cell-based, luminescence, HEK293T, full-length DAX-1, SF-1 activated StAR promoter; inhibition, % at 6.8 µM; AID 652134, 2013; HEK293T StAR-promoter luciferase reporter, SF-1/DAX-1 repression; 2,400 compounds, 87% hits; shares compounds with DAX1 inh-1;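 active means inhibition above the average of every tested compound plus 3 SD, cut at about 3.8% in these data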;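 further: 0% = DAX-1 cells with DMSO and 100% = no DAX-1 control cells with DMSO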
Target sequence (P51843 whole entry, looked up): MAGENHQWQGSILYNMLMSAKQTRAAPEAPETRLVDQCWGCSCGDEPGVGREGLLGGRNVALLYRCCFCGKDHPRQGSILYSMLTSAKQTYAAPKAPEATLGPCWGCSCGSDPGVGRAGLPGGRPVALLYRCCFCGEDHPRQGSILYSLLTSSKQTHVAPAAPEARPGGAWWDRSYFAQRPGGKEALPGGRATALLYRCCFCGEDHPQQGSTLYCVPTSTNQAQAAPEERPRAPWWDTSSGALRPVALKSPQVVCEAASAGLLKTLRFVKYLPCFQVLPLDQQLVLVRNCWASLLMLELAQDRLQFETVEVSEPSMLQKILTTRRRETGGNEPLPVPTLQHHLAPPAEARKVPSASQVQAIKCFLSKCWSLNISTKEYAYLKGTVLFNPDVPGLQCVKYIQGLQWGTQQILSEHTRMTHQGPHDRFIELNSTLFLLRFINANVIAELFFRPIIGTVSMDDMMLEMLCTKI
SF1 mutant ctr: StAR reporter signal changes without DAX1, counter-screen for DAX1 inhibitor project, cell-based, luminescence, AF-2 mutant SF-1, transactivation | inhibition, % at 6.8 µM | shares compounds with DAX1 inh-1 | HEK293 StAR-luciferase, SF-1 AF2 mutant | 2,400 compounds, 78% hits;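 active means inhibition above the mean of all tested compounds plus 3 SD, cut at about 3% in these data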;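 further: 0% = DAX-1 transfected cells with DMSO and 100% = cells without DAX-1 with DMSO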
An asterisk follows results filed as active; · = not tested or not shown.

SMILES	DAX1 inh-1	hcDAF12 agonist	hgDAF-12 ag	DAX1 inh-2	ssDAF12 agonist	SMARCA2 act	DAX1 conf	SF1 mutant ctr
O=C(NCC1(N2CCCCC2)CCCCC1)c1cccc(NS(=O)(=O)c2ccccc2)c1	6.9*	0	0	0	-1	2	8.3*	4.1*
CC(=O)N/N=C\c1ccccc1OC/C=C/c1ccccc1	2	-1	5	1	-1	-3	·	·
CCn1c2ccccc2c2nn(C)c(=N)nc21	0	-2	-2	-1	-1	1	·	·
COc1ccc(CC(=O)NC(C)c2nnc(SCC(=O)Nc3ccccc3F)n2C)cc1 (centres undefined)	0	-2	-1	-1	-1	-2	·	·
CCCC(=O)Nc1c(C(=O)OCC)[nH]c2ccccc12	1	4	4	2	0	-2	·	·
Nc1nc2c(C(=O)N3CCCC3)nnn2c2ccccc12	4.7*	3	11*	·	-1	4	9.2*	4.8*
COc1cccc(/C=N/NC(=O)C(C)n2nc(C)c([N+](=O)[O-])c2C)c1O (centres undefined)	-1	-1	-4	-2	0	-4	·	·
COc1cc(-c2nnc(COC(=O)c3cccn3C)o2)cc(OC)c1OC	-1	-3	0	0	-1	-2	·	·
CC(C)c1ccc(NC(=O)c2cccnc2)cc1	3	5	8	1	0	4	·	·
CC1(C)Cc2nc3sc4c(=O)n(CC(N)=O)cnc4c3cc2CO1	0	0	3	0	0	2	·	·
CNc1cc(-c2ccc(OC)c(OC)c2)ncn1	5.3*	4	12*	·	0	5	9.5*	4.8*
COc1ccc(-c2cc3c(=O)n(CC(=O)NCCN4CCCC4)nc(C)n3n2)cc1	1	1	2	0	-1	-1	·	·
CC(C)[C@@H](C)/C=C/[C@@H](C)[C@H]1CC[C@@H]2[C@]1(C)CCC1[C@]23C=C[C@]2(C[C@@H](O)CC[C@]12C)N(c1cnccn1)O3 (some centres undefined)	4.6*	2	2	·	0	0	0	0
COc1ccc(S(=O)(=O)N2CCC(C)CC2)cc1OC	0	-1	0	0	-1	-1	·	·
O=C(CCS(=O)(=O)c1ccccc1)N1CCN(c2ccccc2)CC1	9.3*	5	5	1	-1	4	6.8*	3.7*
O=C(COc1ccc(Br)cc1CO)Nc1ccccc1F	1	0	3	1	-1	6	·	·
N#Cc1ccccc1OCC(=O)Nc1cc(S(=O)(=O)N2CCCCC2)ccc1N1CCOCC1	6.0*	-2	-2	-1	-1	-1	-1	-2
O=C(c1ccc2oc(CCCc3ccccc3)nc2c1)N1CCCC1	9.0*	5.8*	11*	1	1.0*	3	9.5*	6.9*
O=C(NNC(=O)c1ccc2c(=O)n3c(nc2c1)CCC3)c1ccc(F)cc1	1	-1	-1	-1	-1	0	·	·
Cc1c(C(=O)NCc2ccco2)oc2ccccc12	0	3	2	0	-1	0	·	·
CC1(C)CC(=O)C=C(c2ccc(-c3ccc4[nH]ccc4c3)cc2)C1=O	5.3*	4	7	-1	0	-2	12*	0
O=C(C/C=N\O)Nc1ccc(Oc2ccccc2)cc1	-1	-1	1	0	-1	-1	·	·
O=C(Nc1ccc(NC(=O)C2CC2)cc1)c1cccs1	7.1*	2	7	1	0	4	8.3*	5.3*
CCCn1nc2cc(C(=O)NCc3ccccc3OC)ccc2c1OCC	0	-2	-1	1	-1	0	·	·
COc1ccc(-c2cc(C(=O)Nc3ccc(C)c(C)c3)no2)cc1	0	3	1	1	-1	-4	·	·
SMILES	DAX1 inh-1	hcDAF12 agonist	hgDAF-12 ag	DAX1 inh-2	ssDAF12 agonist	SMARCA2 act	DAX1 conf	SF1 mutant ctr
Cc1cc(C(=O)Nc2ccc3c(c2)OCO3)no1	7.8*	5	10	1	0	3	9.1*	7.5*
CCOc1ccc(NS(=O)(=O)c2ccc(C(=O)NCC3(N4CCCCC4)CCCCC3)cc2)cc1	4.5*	-1	2	1	0	-2	11*	3.5*
Cc1ccc(NC(=O)c2cnccn2)nc1	4.6*	5	8	1	-1	4	5.0*	3.3*
O=C(NCCS(=O)(=O)N1CCN(c2ccccc2F)CC1)c1ccc(F)c(F)c1	0	1	4	0	-1	-2	·	·
Cc1ccc(Nc2nnc(SCC(=O)NCC3CCCO3)s2)cc1 (centres undefined)	1	0	2	1	-1	-1	·	·
N/C(=N\OC(=O)c1ccc(Cl)cc1)c1ccn[nH]1	15*	5	10	-1	0	2	13*	7.8*
COc1ccccc1Cc1c(-c2ccc(Cl)cc2)nc2ccc(Br)cn12	5.5*	1	4	·	0	-1	6.3*	4.3*
Cc1ccc(NC(=O)CCc2c(C)nn(-c3ccc(N4CCCCC4)nn3)c2C)cc1F	10*	1	11*	0	0	2	8.2*	4.0*
CCCCC[C@@H](C)N1C[C@H](COCc2ccccc2)Oc2cc(N3CCC[C@@H]3COC)ccc2S1(=O)=O	5.1*	2	7	·	0	7	5.7*	4.3*

Assay outcomes deposited in PubChem by The Scripps Research Institute Molecular Screening Center.
